Columns and labels:
Conditions in all cases: concentration: 1 μM, replicates: in singlicate; n = 1
TLK1 = system: TLK1
TLK2 = system: TLK2
TNIK = system: TNIK
TNK1 = system: TNK1
TNK2 = system: TNK2
TNNI3K = system: TNNI3K
TRKA = system: T1, TRKA
T1 construct: gene NTRK1

TRKB = system: TRKB
TRPM6 = system: TRPM6
TRKC = system: T2, TRKC
T2 construct: gene NTRK3
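Further: KINOMEscan kinase panel screen.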

| SMILES | %Inh (TLK1) [%] | %Inh (TLK2) [%] | %Inh (TNIK) [%] | %Inh (TNK1) [%] | %Inh (TNK2) [%] | %Inh (TNNI3K) [%] | %Inh (TRKA) [%] | %Inh (TRKB) [%] | %Inh (TRPM6) [%] | %Inh (TRKC) [%] |
| --- | --- | --- | --- | --- | --- | --- | --- | --- | --- | --- |
| COc1cc2ncnc(Nc3cccc(Br)c3)c2cc1OC.Cl [GI230329] | 0 | 0 | 10 | 0 | 8 | 15 | 45 | 32 | 0 | – |
| O=C(Nc1n[nH]c2cc(-c3ccsc3)ccc12)C1CC1 [SB-732932] | 0 | 0 | 61 | 0 | 8 | 0 | 87 | 39 | 0 | 38 |
| COc1ccc(CSc2nnc(-c3ccc4nccn4c3)o2)cc1C(F)(F)F | 6 | 13 | 0 | 0 | 3 | 0 | 18 | 0 | 0 | 38 |
| CCCCc1nn2ncccc2c1-c1ccnc(NC2CC2)n1 [GW684374] | 15 | 7 | 0 | 0 | 0 | 0 | 0 | 6 | 25 | 0 |
| CC(=O)c1cccc(NC(=O)NC2CCN(c3ccnc(Nc4ccc(F)cc4)n3)C2)c1 (stereo not shown) [GSK1379710] | 12 | 25 | 3 | 0 | 7 | 5 | 56 | 69 | 32 | 81 |

Source: paper PMC5540273 (PLoS ONE, 2017)
